Measured values: PubChem BioAssay (NCI)
This is part of a sample that, as a whole, favours compounds with a hit. Of some 83,000 tested, about 20% had one in any assay.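 Percent growth is the endpoint: 0 to 100 indicates growth inhibition (40 means 60% inhibition), 0 means no net growth, and negative values indicate cell death.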 The source made the active and inactive calls. Rule for the calls: active = growth percent below 10; inactive = the rest.

What follows are molecules tested on MDA-MB-468 breast (assay: NCI-60 one-dose screen, 48 h (100 = growth as untreated, 0 = no growth, -100 = all killed)). Conditions: 10 µM unless noted.

Structure (SMILES) | growth
COc1ccc(-c2cn(-c3ccccc3)c(-c3ccccc3)n2)cc1OC | 9.76% (active)
CCOC(=O)c1ccoc1 | 95.7% (inactive)
COc1cc2c(c(OC)c1OC)CCC(c1cccc(C(=O)Nc3cccc(Cl)c3)c1)O2 (stereo not given) | 77.4% (inactive)
O=C(Nc1ccc(NC(=O)c2cc(=O)[nH]c3ccccc23)cc1)Nc1cccc(C(F)(F)F)c1 | 24.6% (inactive)
CN1CCCC1c1cccnc1 (stereo not given) | 97.1% (inactive)
Cc1ccc(NC(=O)c2sc3nc(C)c(C(O)c4ccccc4)cc3c2N)cc1 (stereo not given) | 18.6% (inactive)
O=C(O)c1cccnc1Br | 102% (inactive)
COc1ccc2nc3cc(Cl)ccc3c(N3CCN(c4ccnc(Nc5ccc(F)cc5)n4)CC3)c2c1 | 63.8% (inactive)
OCC1OC(n2cnc3c(=S)nc[nH]c32)C(O)C1O (stereo not given) | -6.42% (active)
COc1ccc([C@H]2c3[nH]c4ccccc4c3C[C@H]3C(=O)N(C4CCN(Cc5c(Cl)cccc5Cl)CC4)CC(=O)N23)c(OC)c1 | 92.8% (inactive)
O=S(=O)(NCCCNc1cc(-c2cn(-c3ccccc3)nc2-c2cccc(O)c2)ccn1)c1ccccc1 | 4.3% (active)
O=C(Nc1ccc2[nH]ncc2c1)c1csc(Nc2ccccc2)n1 | 14.4% (inactive)
COc1cnc2c(c1)C(=O)c1c-2n(CCCn2ccnc2)c(=O)c2cc(Cl)ccc12 | -11.2% (active)
CCCCCCCCCCCCCCCC(N)c1ccccc1 (stereo not given) | -82.2% (active)
O=C(O)c1ccc(=O)[nH]n1 | 123% (inactive)
Cc1cc(Nc2nc(-c3ccc(F)cc3)nc3ccccc23)n[nH]1 | 58.2% (inactive)
COC(=O)CCCNc1c(-c2c(O)c(O)cc3c(O)c(-c4c(C)cc5c(-c6nc7ccccn7c6NCCCC(=O)OC)c(O)c(O)cc5c4O)c(C)cc23)nc2ccccn12 | 26.9% (inactive)
O=C(Nc1cccnc1)c1ccc2ccc3ccc(C(=O)Nc4cccnc4)nc3c2n1 | -1.83% (active)
CN1CCN(CC(=O)Nc2nc3c(s2)Nc2cc(Cl)c(Cl)cc2NC3=O)CC1 | 114% (inactive)
O=C(NNc1nc2cc(F)ccc2n2cccc12)c1ccncn1 | -15.2% (active)

Structure (SMILES) | growth
CCOC(=O)N1CCN(CCCCOc2ccc(C(C)(C)CC)cc2)CC1 | 92.9% (inactive)
CCOC(=O)C(C(=O)OCC)C1CCCCC1 | 105% (inactive)
CNc1ccc(Cl)cc1S(=O)(=O)c1ccccc1[N+](=O)[O-] | 72.7% (inactive)
NS(=O)(=O)c1ccc(CN2C(=O)c3cccc4cccc(c34)C2=O)cc1 | 98.2% (inactive)
O=C1N=NC2=C1c1c3ccccc3c(O)n1CC2 | 96.6% (inactive)
N#Cc1ccc(O)c(C2=NCC(c3cccc(Oc4ccccc4)c3)O2)c1 (stereo not given) | 27% (inactive)
O=C(/C=C\c1cccc([N+](=O)[O-])c1)/C=C/c1cccc([N+](=O)[O-])c1 | 91.4% (inactive)
CCCOc1ccc(/C=N/Nc2cc(C)nc3ccc(Cl)cc23)cc1 | 8.78% (active)
COc1cc(C(=O)/C=C/c2sc(Cl)nc2Cl)cc(OC)c1OC | -50.9% (active)
COc1cc(OC)c(C(=O)/C=C/c2cccc(C(F)(F)F)c2)c(OC)c1 | -9.39% (active)
c1csc(-c2c3ccc(=[N+]4CCCCC4)cc-3oc3cc(N4CCCCC4)ccc23)c1 | -90% (active)
CCN1C(=O)N(CC)C2Nn3c(s/c(=C4\C(=O)Nc5ccccc54)c3=O)=NC21 (stereo not given) | 5.05% (active)
C1CCC(C(CC2CCCCN2)C2CCCCC2)CC1 (stereo not given) | -90.1% (active)
COC(=O)/C=C1\S/C(=N\NS(=O)(=O)c2ccc(C)cc2)N(c2ccccc2)C1=O | 102% (inactive)
CCc1ccccc1-n1c(-c2ccc(Cl)cc2)cc(-c2ccc(OC)cc2)c(C#N)c1=O | 104% (inactive)
C[C@H]1[C@H](C)CC[C@]2(CO)CC[C@]3(C)C(=CC[C@@H]4[C@@]5(C)Cc6c([nH]c7ccccc67)C(C)(C)[C@@H]5CC[C@]43C)[C@H]12 | 77.8% (inactive)
COc1ccc2cc(-c3cnc4nonc4n3)ccc2c1 | -2.09% (active)
CCc1n(Cc2ccc3ccccc3c2)c2ccccc2[n+]1Cc1ccc2ccccc2c1 | 5.98% (active)
CC(=O)/C(=C/c1ccc(Cl)cc1)C(=O)c1ccccc1 | 96.9% (inactive)
CC(C)OC(=O)Nc1cc(F)c(F)cc1F | 84% (inactive)
